ssDAF12 agonist = S. stercoralis DAF-12 nuclear receptor activators, primary screen, cell-based, luminescence, HEK293, GRIP1 co-expression, lit1-tk-luc; actives 1% (n = 370,000); Nuclear hormone receptor DAF-12 (Strongyloides stercoralis); HEK293 ssDAF-12/GRIP1 lit1-tk-luc reporter; % of 3 µM dafachronic acid response; activation, % at 6.8 µM;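 active = activation above the mean over all tested compounds plus 3 SD, cut at about 0.9% in these data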;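 also: 0% = DMSO-only wells and 100% = 3 µM delta7-dafachronic acid wells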
FXN GAA850 act = FXN promoter activators, primary screen, cell-based, luciferase luminescence, HEK293 lucGAA850. HEK293 lucGAA850 FXN promoter luciferase reporter, 24 h; percent of 10 µM SAHA response. activation, % at 6 µM. actives 0.56% (n = 360,000);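 active = activation above the average of all compounds screened plus 3 SD, cutoff fixed separately per campaign, cut at about 7.5% in these data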;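 also: 0% = DMSO wells and 100% = 10 µM SAHA wells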
hgDAF-12 ag = H. glycines DAF-12 receptor agonists, primary screen, cell-based, luminescence, HEK293, GAL4 fusion, UAS-luciferase; Nuclear hormone receptor DAF-12 (Heterodera glycines), GAL4 fusion; HEK293 GAL4-hgDAF12 UAS-luciferase reporter, agonist luminescence; normalized to butyrate control; activation, % at 6.8 µM; actives 1.8% (n = 370,000); AID 687014, 2013;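 active = activation above a cutoff set at the mean of all screened compounds plus 3 SD, cut at about 10% in these data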;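 also: 0% = DMSO wells and 100% = sodium butyrate wells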
DAX1 inh-1 = DAX1 (NR0B1) inhibitors on StAR promoter, primary screen, cell-based, luminescence, SF-1 (NR5A1), full-length DAX-1 | HEK293T StAR-luciferase reporter, SF-1/DAX-1 repression relief | actives 1.1% (n = 370,000) | AID 652010, 2013 | inhibition, % at 6.8 µM;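 active = inhibition above the mean over all tested compounds plus 3 SD, cut at about 3.6% in these data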;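 also: 0% = DAX-1 cells with DMSO and 100% = cells lacking DAX-1 with DMSO; higher inhibition means more luminescence from relief of DAX-1 repression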
hcDAF12 agonist = H. contortus DAF-12 nuclear receptor activators, primary screen, cell-based, luminescence, HEK293, lit1-tk-luc reporter | HEK293 hcDAF-12 lit1-tk-luc reporter; 0% DMSO, 100% Δ7-dafachronic acid | activation, % at 6.8 µM | actives 1.4% (n = 370,000) | AID 652067, 2013;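 active = activation above the mean of all tested compounds plus 3 SD, cut at about 5.5% in these data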;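 also: 100% = response to 3 µM Δ7-dafachronic acid high control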
DAX1 inh-2 = DAX1 (NR0B1) inhibitors, primary screen, cell-based, HEK293, Gal4-DAX1, luciferase luminescence. inhibition, % at 6.75 µM. Nuclear receptor subfamily 0 group B member 1 (Homo sapiens), P51843. HEK293 Gal4-DAX1 luciferase reporter. actives 0.99% (n = 340,000);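 active = inhibition above the mean over all tested compounds plus 3 SD, cut at about 4.2% in these data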;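 also: 0% = DAX1-transfected cells with DMSO and 100% = empty-vector control cells with DMSO; inhibition shows as a rise in luminescence from relieved DAX1 repression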
GAA30 counter = GAA30 FXN promoter activators, confirmation, counter-screen for GAA850 frataxin promoter activator project, cell-based, luminescence, HEK293, lucGAA30, triplicate; AID 588350, 2011; HEK293 lucGAA30 FXN promoter luciferase, 24 h; DMSO = 0%, 5 µM ipriflavone = 100%; shares compounds with FXN GAA850 act; activation, % at 6 µM; actives 66% (n = 1,900);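 active = mean activation above the mean of solvent-only control wells plus 3 SD, cut at about 22% in these data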;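 also: counterscreen of GAA850 promoter hits where activity marks nonselective or luminescence artifacts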
FXN GAA850 conf = FXN GAA850 promoter activators in reporter cells, confirmation, cell-based, luminescence, HEK293 lucGAA850, triplicate; actives 86% (n = 1,900); HEK293 lucGAA850 FXN promoter luciferase reporter, 24 h; 100% = activation by SAHA; shares compounds with FXN GAA850 act; activation, % at 6 µM; AID 588351, 2011;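 active = mean activation above a set limit taken from the primary screen, cut at about 8% in these data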;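 also: 0% = DMSO wells and 100% = 10 µM SAHA wells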
LXRb hcDAF ctr = LXR agonists, Gal4 luciferase reporter, confirmation, counter-screen for hcDAF-12 agonist project, cell-based, luminescence, HEK293, H. contortus campaign; shares compounds with hcDAF12 agonist; HEK293 Gal4-LXR tk-luc reporter, 24 h; normalized: DMSO 0%, positive control 100%; activation, % at 6.8 µM; 3,400 tested, under 10 active; AID 743027, 2013;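 active = mean percent activation of the reporter above a cutoff set as the average over tested compounds plus their standard deviation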
Target sequence (P55055 whole entry, looked up, the tested form may be a part): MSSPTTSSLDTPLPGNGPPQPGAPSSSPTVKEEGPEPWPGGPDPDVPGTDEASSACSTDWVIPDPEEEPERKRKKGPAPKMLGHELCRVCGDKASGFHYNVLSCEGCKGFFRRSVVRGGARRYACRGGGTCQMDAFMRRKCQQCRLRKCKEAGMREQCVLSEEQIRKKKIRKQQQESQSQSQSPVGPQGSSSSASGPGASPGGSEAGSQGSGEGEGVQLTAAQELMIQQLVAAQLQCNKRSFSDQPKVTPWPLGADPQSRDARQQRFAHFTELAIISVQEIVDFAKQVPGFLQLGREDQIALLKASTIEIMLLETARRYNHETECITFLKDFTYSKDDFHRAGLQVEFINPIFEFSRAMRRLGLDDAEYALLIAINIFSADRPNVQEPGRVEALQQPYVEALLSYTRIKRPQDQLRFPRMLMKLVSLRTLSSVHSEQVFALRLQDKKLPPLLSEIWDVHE
hcDAF12 ag = H. contortus DAF-12 receptor agonists, confirmation, cell-based, luminescence, HEK293, lit1-tk-luc, triplicate; shares compounds with hcDAF12 agonist; HEK293 hcDAF-12 lit1-tk-luc reporter; % of Δ7-dafachronic acid response; activation, % at 6.8 µM; actives 61% (n = 3,400);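 active = mean activation across triplicate tests above the threshold derived from the earlier primary screen, cut at about 5.5% in these data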;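 also: 0% = DMSO only wells and 100% = 3 µM Δ7-dafachronic acid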
hgDAF12 conf = H. glycines DAF-12 receptor agonists, confirmation, cell-based, luminescence, HEK293, GAL4-LBD fusion; activation, % at 6.8 µM; shares compounds with hgDAF-12 ag; actives 80% (n = 3,300); HEK293 GAL4-hgDAF12 luciferase reporter, agonist mode; percent of butyrate response; AID 743050, 2013;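 active = mean activation over triplicate wells above the hit cutoff derived from the earlier primary screen, cut at about 11% in these data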;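 also: 0% = DMSO low control and 100% = 2 mM sodium butyrate high control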
LXRb DAF12 ctr = LXR agonists, Gal4 luciferase reporter, confirmation, counter-screen for hgDAF-12 agonist project, cell-based, luminescence, HEK293, H. glycines campaign | shares compounds with hgDAF-12 ag | 24 h | activation, % at 6.8 µM | 3,300 tested, under 10 active | AID 743051, 2013;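 active = mean activation of the triplicate above a set limit carried over from the primary screen, none filed active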
An asterisk follows results filed as active; x = not tested or not shown; ! = not confirmed by another sample. Shown are actives, neighbours in structure and some others; about 4.5% of the full set was active somewhere.

SMILES	ssDAF12 agonist	FXN GAA850 act	hgDAF-12 ag	DAX1 inh-1	hcDAF12 agonist	DAX1 inh-2	GAA30 counter	FXN GAA850 conf	LXRb hcDAF ctr	hcDAF12 ag	hgDAF12 conf	LXRb DAF12 ctr
Fc1ccc(-c2cnn3c(-c4ccncc4)ccnc23)cc1	1	8.6*	16*	2	3	3	96*	30*	x	x	18*	1
Brc1ccc(/C=N/Nc2ccccn2)cc1	1	9.5*	15*	2	2	1	105*	39*	x	x	11*	0
O=C(OCC(=O)N1CCCC1)c1c(Cl)cccc1Cl	-1	1	0	0	-2	0	x	x	x	x	x	x
CCOC(=O)c1c(C)nc2c3ccccc3ccn12	2.7*	8.1*	19*	3.7*	9.7*	2	118*	44*	1	12*	17*	1
CN1CCSc2ccc(C(=O)Nc3ccc(Cl)cc3)cc21	-1	7.8*	18*	2	4	7.0*	120*	45*	x	x	17*	1
CC[C@@]1(C(=O)OC)N[C@H](CN(C)C(=O)Nc2ccc(OC)cc2)[C@@H]2C(=O)N(Cc3ccccc3)C(=O)[C@@H]21	0	17*	14*	1	0	0	84*	24*	x	x	6	0
CCCCOc1ccc(C(=O)NC2CCCCN(C(C)C)C2=O)cc1 (stereo unspecified)	0	x	3	-2	-4	x	x	x	x	x	x	x
O=C(CS(=O)(=O)c1ccccc1)N1CCc2ccccc21	1.9*	8.5*	21*	3	13*	2	99*	30*	1	9.1*	17*	1
O=C(O)CSCC(=O)Nc1ccccc1	-1	0	1	-1	-1	0	x	x	x	x	x	x
